This is part of a sample that, as a whole, favours compounds with a hit. Of some 83,000 tested, about 20% had one in any assay.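 Compound tested at a single concentration for 48 hours in 96-well plates; a percent growth value below 10 was scored as active.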 The source made the active and inactive calls.

The experiment concerns HL-60(TB) leukemia. Nature of the experiment: NCI-60 one-dose screen, 48 h (100 = growth as untreated, 0 = no growth, -100 = all killed). The settings on record: 10 µM unless noted.
Take `Cc1nc([P+](c2ccccc2)(c2ccccc2)c2ccccc2)c(N2CCCCC2)o1`: the growth is -2.68% (active). The result for `O=C(CSC(=S)N1CCCCC1)Nc1ccccc1` reads 100% (inactive). Regarding `CCOC(=O)c1c(C)oc2ncnc(Nc3ccc(NC(=O)Nc4cccc(Cl)c4)cc3)c12`, the growth was 88.4% (inactive). Regarding `COc1cccc(/C=C2\C=C(c3ccccc3)N(Cc3ccccc3)C2=O)c1`, the growth was 90.7% (inactive).

In the case of `N#Cc1ccccc1OCC(=O)Nc1nc2c(s1)COc1ccccc1-2`, the growth was 107% (inactive). With `CCc1nc2cc(/C=C/C(=O)NO)c(F)cc2c(=O)n1CCc1ccccc1` the figure was -8.55% (active); with `Cc1cccc(C)c1NCc1nc(-c2ccccc2)n[nH]1`, 90.7% (inactive).

As for `COc1cc(NS(=O)(=O)C(C)C)cc(-c2cc(-c3ccc(N4CCNCC4)cc3)cnc2N)c1`, the growth is 78.3% (inactive). The result for `O=C1c2c(c3c4ccccc4n(CCCCCCN4CCOCC4)c3c3[nH]c4ccccc4c23)C(=O)N1O` reads 77.7% (inactive); that for `Clc1nc(Cl)c2c3c(sc2n1)CCCC3`, -14.2% (active); that for `O=C(CN1CCN(c2ccc(Cl)cc2)CC1)N1CCN(c2nnc(-c3ccc(Cl)cc3)c(-c3ccc(Cl)cc3)n2)CC1`, 41.4% (inactive).

For `CN1CCN(c2ccc(-c3cc4c(Nc5ccc(F)c(Cl)c5)ncnn4c3)cn2)CC1`, the growth was 72.8% (inactive). For the molecule `COc1cc(C2NC(c3cc(OC)c(OC)c(OC)c3)C(C#N)(C#N)C2(C#N)C#N)cc(OC)c1OC` (stereo not given), the growth is 89.3% (inactive). The result for `CSc1nc(O)c(-c2ccccc2)c(=O)[nH]1` reads 89.5% (inactive). With `COc1cccc(/C=C2\Oc3cc(OCCCN4CCCC4)ccc3C2=O)c1OC` the figure was 96.3% (inactive); with `CCOC(=O)c1c(C)[nH]c(CO)c1C`, 97.1% (inactive).

Regarding `O=C1/C(=C/c2ccccc2O)C(=S)SN1Cc1ccco1`, the growth is 92% (inactive). The result for `NC(=S)N/N=C/c1ccc(OC(=O)COc2cc(Cl)c(Cl)cc2Cl)cn1` reads 47.1% (inactive); that for `CCc1ccc(C2=C(O)C(=O)C(c3ccc(CC)cc3)=C(O)C2=O)cc1`, -57.6% (active); that for `CC1(C)OC2C(CO)OC(n3ccc(=O)[nH]c3=O)C2O1` (stereo not given), 105% (inactive). Consider `Cc1cccc(Cc2cnc(NC(=O)CCc3ccc(C)o3)s2)c1`, for which the growth is -41.5% (active).

`Cc1c(O)c(=O)n(-c2ccccc2)n1C`: the growth is 119% (inactive). With `CCCCCCCCCCC1OC(C)CC(C)O1` (stereo not given) the figure was 92.9% (inactive); with `O=C1Nc2ccccc2/C1=C/c1cn(C(=O)c2ccc(Cl)cc2)c2ccccc12`, 150% (inactive). The result for `COc1ccc(/C(C)=C(\c2ccc(OCCN3CCCCCC3)cc2)c2ccc(OC(=O)c3ccccc3)cc2)cc1` reads 31.2% (inactive).

Turning to `O=C1COCCN1c1ccc(NCc2cn(Cc3ccccc3)c3ccccc23)cc1`, the growth was 99.1% (inactive).

Take `Cn1c(N)c(N=Cc2ccccc2)c(=O)n(C)c1=O`: the growth was 86.1% (inactive).

`C=CC(C)(O)CCC1C(=C)CCC2C(C)(C)CCCC12C` (stereo not given): the growth is 82.1% (inactive). Consider `N=C(N)c1ccc(-c2ccc(-c3ccc(Cl)cc3Cl)s2)cc1`, for which the growth was -45.1% (active). On to `COc1ccc(NC(=O)CCn2cnc3c(cc(-c4ccccc4)n3-c3ccccc3)c2=O)cc1`, for which the growth was 95.9% (inactive).

In the case of `O=C1/C(=C/c2ccc(F)cc2)C=C(c2ccccc2)N1CCc1ccccc1`, the growth is 81% (inactive). Turning to `COc1ccccc1OCC(=O)N1CCCCCC1`, the growth is 93.6% (inactive).

As for `O=C(Nc1cccc(-n2ccc3c(NC(=O)c4ccccc4)nccc32)c1)Nc1cc(C(F)(F)F)cc(C(F)(F)F)c1`, the growth is -17.6% (active). With `O=C(NNC(=S)Nc1ccccc1)c1ccncc1`, the growth was 117% (inactive). Turning to `COc1cc(/C=N\NC(=O)CN2CCN(c3cc4c(cc3F)c(=O)c(C(=O)N/N=C/c3ccc(O)c(OC)c3)cn4C3CC3)CC2)ccc1O`, the growth is 75.4% (inactive). The result for `CNCCCNc1ccnc2cc(Cl)ccc12` reads -25% (active); that for `O=C(c1ccccc1)c1c(/C=C/c2ccc(Cl)cc2)nc2ccccc2c1/C=C/c1cccs1`, 102% (inactive); that for `O=C(/C=C/c1ccccc1)n1c(-c2ccc(Cl)cc2)nc2ccccc21`, -3.97% (active). The result for `COc1ccc(-c2nc3ncccn3c2-c2nc3ccc(Br)cc3[nH]2)cc1` reads 81.3% (inactive). The result for `Cc1ncc([N+](=O)[O-])n1CCOc1ccc(C(=O)/C=C/c2ccc(C(F)(F)F)cc2)cc1` reads 54.3% (inactive).
